Gal4-VP16 FLuc: VP16 counterscreen qHTS for inhibitors of ROR gamma transcriptional activity | Drosophila S2 Gal4-VP16 UAS-luciferase, luminescence, 20 h | Potency, µM (doses to about 53.6 µM), most hits filed as inhibitors | hit rate 3.5% among 310,000;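 also: Gal4-VP16 expression switched on by copper sulfate through the metallothionein promoter; nearly all actives have a fitted effect of over 50% in size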
RORgamma inh: qHTS for inhibitors of ROR gamma transcriptional activity; Nuclear receptor ROR-gamma (Mus musculus), P51450; hit rate 5.4% among 310,000; Potency, µM (series often up to 53.6 µM), hits mostly inhibitors; AID 2551, 2010; Drosophila S2 Gal4-RORgamma UAS-luciferase reporter, 20 h; also: nearly all actives have a fitted effect of over 60% in size
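A Gal4/UAS one-hybrid system in insect cells: metallothionein-promoter Gal4–ROR gamma fusion plus Photinus luciferase reporter. Copper sulfate 700 uM final, 20 hr ambient incubation, luminescent detection after 10 min with reagent.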
Sfp inh: qHTS Assay for Inhibitors of Bacillus subtilis Sfp phosphopantetheinyl transferase (PPTase); 4'-phosphopantetheinyl transferase ffp (Bacillus subtilis), Q9F4F7; Biochemical Sfp PPTase activity, qHTS; Potency, µM, most hits filed as inhibitors; hit rate 3.5% among 310,000; AID 1490, 2009;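 also: the enzyme is Sfp with the accession as filed and its product quenches rhodamine fluorescence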
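Fluorescence-quenching assay with 15 nM Sfp, 5 uM rhodamine-CoA and 12.5 uM BHQ-2-labelled ybbR peptide in pH 7.6 Hepes/MgCl2 buffer. Enzyme was pre-incubated with compound for 15 min at room temperature. Rate was taken from the 30-min fluorescence change (525/598 nm).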
PLK1 PBD block: qHTS for Inhibitors of PLK1-PDB (polo-like kinase 1 - polo-box domain): Primary Screen; Serine/threonine-protein kinase PLK1 (Homo sapiens), P53350; Plk1 PBD binding of FITC phosphopeptide, fluorescence polarization; Potency, µM, usual class: inhibitors; hit rate 2.8% among 360,000; AID 720504, 2013; also: series mostly up to about 57 µM; nearly all actives have a fitted effect of over 65% in size
ALDH1A1 block: qHTS Assay for Inhibitors of Aldehyde Dehydrogenase 1 (ALDH1A1); Aldehyde dehydrogenase 1A1 (Homo sapiens), P00352; Purified ALDH1A1, NADH fluorescence, propionaldehyde substrate; Potency, µM (series often up to 75.3 µM), hits mostly inhibitors; hit rate 7.3% among 220,000; AID 1030, 2008; active = well fitted inhibition curve with a large enough effect, not every such curve was filed as active; inconclusive = small, poorly fitted or top-dose-only effect, or another doubt; inactive = no such curve, though single readings can be large or run the other way
Target sequence (P00352 whole entry, looked up): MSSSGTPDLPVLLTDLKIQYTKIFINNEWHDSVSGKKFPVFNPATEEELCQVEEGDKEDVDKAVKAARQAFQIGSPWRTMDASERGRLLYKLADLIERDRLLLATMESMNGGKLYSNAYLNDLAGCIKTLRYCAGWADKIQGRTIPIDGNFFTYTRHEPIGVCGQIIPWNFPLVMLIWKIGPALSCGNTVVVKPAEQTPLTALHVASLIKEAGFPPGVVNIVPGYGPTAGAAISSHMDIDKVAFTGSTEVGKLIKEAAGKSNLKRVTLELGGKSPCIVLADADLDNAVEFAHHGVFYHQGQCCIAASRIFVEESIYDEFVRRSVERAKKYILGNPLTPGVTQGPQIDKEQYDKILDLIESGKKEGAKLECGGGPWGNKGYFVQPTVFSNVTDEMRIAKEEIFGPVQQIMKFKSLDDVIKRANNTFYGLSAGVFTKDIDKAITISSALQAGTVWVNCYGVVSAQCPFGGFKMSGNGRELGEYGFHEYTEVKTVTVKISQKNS
Numbers stand for hits; . = inactive; ? = inconclusive; / = not tested or not shown; [ ] = remark or other dose. A selection: hits, their analogues and other compounds. The true share with any hit is near 12%. Unless noted, calls follow the shape of the dose curve; as a rule, active = well fitted curve in the direction sought with a large enough effect; inconclusive = small, poorly fitted or top-dose-only effect, or another doubt; inactive = no such curve, though single readings can be large; an effect the other way counts as inactive or inconclusive.

SMILES | Gal4-VP16 FLuc | RORgamma inh | Sfp inh | PLK1 PBD block | ALDH1A1 block
Cc1ccc(CNC(=O)CS(=O)Cc2nc(-c3ccccc3C)oc2C)cc1 (stereo not given) | . | 11µM | . | . | .
Cc1cccc(C(=O)N/N=C/c2ccc[nH]2)c1 | 12.6µM | 7.94µM | . | . | .
CCCC(C(=O)NCC1CCCO1)N(Cc1ccco1)C(=O)CNS(=O)(=O)c1ccccc1 (stereo not given) | . | . | . | . | 11.2µM
COc1ccc(NC(=S)N2CCC(N(C)CC3CCCO3)CC2)cc1Cl (stereo not given) | . | . | 40µM | ? | .
CCC(C(=O)Nc1cnccn1)c1ccccc1 (stereo not given) | . | . | . | . | .
O=C(CSc1nc2cc(Cl)ccc2o1)Nc1ccc(N2CCOCC2)cc1 | . | . | . | . | .
O=C(NNC(=S)NC1CCCCC1)c1sc2ccccc2c1Cl | 12.6µM | 2.82µM | . | 21.2µM | 22.4µM
COC(=O)c1ccc2c(=O)n(CCN3CCOCC3)c(=S)[nH]c2c1 | . | . | . | . | 3.98µM
Cn1cc(/C=N\NC(=O)c2cccs2)c2ccccc21 | ? | 8.91µM | . | . | .
COc1ccccc1NC(=O)/C(C#N)=C/C=C/c1ccco1 | . | . | . | . | .
O=C(NCCc1ccccc1)C1CCCN1C(=O)Nc1ccc(F)cc1 (stereo not given) | . | . | ? | 19µM | .
O=C(NC(=S)N1CCN(c2ccccn2)CC1)c1ccccc1 | 4.47µM | 2.24µM | . | . | .
CC(C)CCOP(=O)(c1ccc(N(C)C)cc1)C(O)c1ccccn1 (stereo not given) | . | . | . | . | .
CN1CCN(Cc2nc3ccccc3c(=O)n2Cc2nc(-c3cccc([N+](=O)[O-])c3)cs2)CC1 | . | . | . | 27µM | ?
O=C(Nc1cccc(Oc2ccc(C(=O)O)c(C(=O)O)c2)c1)c1ccc(-c2ccccc2)cc1 | ? | ? | . | 19µM | /
Cc1ccc(NC(=O)C2(C)CCN2C(=O)CC(c2ccccc2)c2ccccc2)cc1 (stereo not given) | / | / | / | . | /
CC(C)[C@H](NC(=O)OC(C)(C)C)c1cc(C(=O)N[C@@H](C)c2ccccc2)c(N)s1 | / | / | / | . | /
COc1cccc(SCC2(O)CCN(C(=O)c3ccc(Cl)cc3)CC2)c1 | .[10 µM] | . | . | . | ?
Cc1nn(-c2cccc(C(F)(F)F)c2)c(=O)c2ccccc12 | . | . | . | . | /
COCCNC(=O)C1CCCN(C(=O)COCc2ccccc2)CC1 (stereo not given) | / | / | / | . | /
COc1cccc(-c2cc(NCc3ccccc3OC)ncn2)c1 | . | . | . | / | .
O=C(NC(=S)NCCc1ccccn1)c1ccco1 | . | ? | . | . | .
O=C(CN1CCOCC1)Nc1cc(C(F)(F)F)ccc1Cl | . | . | . | 21µM | .
CC(C)c1ccccc1NC(=O)COC(=O)/C=C/c1cccc([N+](=O)[O-])c1 | . | . | . | 15µM | .
O=C(/C=C/c1ccnc2ccccc12)c1cccs1 | 14µM | ? | . | ? | 28µM
SMILES | Gal4-VP16 FLuc | RORgamma inh | Sfp inh | PLK1 PBD block | ALDH1A1 block
C=CCNC(=S)NNC(=O)c1csc(C)c1CC | . | 8.9µM | . | . | .
Cc1cc(C)n(-c2nc3ccccc3nc2N2CCN(C(=O)c3ccccc3)CC2)n1 | . | . | . | . | 12.6µM
CC(C)OC(=O)c1cc2c(OC[C@@H](O)CNC(C)(C)C)cccc2[nH]1 | . | . | . | / | ?
COc1ccc2oc(=N)c(C(=O)Nc3cccc(C)c3C)cc2c1 | . | 3.16µM | . | . | /
O=C(O)CCCCCNC(=O)c1cccc(Br)c1 | . | . | . | . | .
O=C1NC[C@H](CCCCN2CCN(Cc3ccccc3)C(=O)C2=O)N(Cc2ccccc2)C1=O | / | / | / | . | /
C#CCNc1nc(CC)nc2c1nnn2Cc1ccccc1F | . | ? | . | . | 7.9µM
Cc1cc(C)nc(NC(=O)CSc2nnnn2-c2ccccc2)n1 | . | . | . | . | 7.1µM
O=C1c2ccccc2C(=O)N1c1ccc(Cl)cc1 | . | . | . | / | .
O=C(Nc1ccc(OCC(=O)N2CCC(Cc3ccccc3)CC2)cc1)c1ccco1 | . | . | 89.1µM | . | 10µM
O=C(NC(=S)N1CCN(c2ccccc2)CC1)c1ccccc1 | 1.12µM | 1.41µM | . | / | /
COC(=O)C1=C(C(=O)OC)[C@@H]2N(C)c3ccc(OC)cc3[C@@]23C[C@@H](C(=O)OC)N(S(=O)(=O)c2ccc(Br)cc2)C3=N1 | / | / | . | / | .[13.5 µM]
CCOC(=O)[C@]12CCCC=C1N(CCC1=CCCCC1)C(=O)[C@H](CC(=O)NCC1CCCCC1)C2 | / | / | / | . | /
CN(C)S(=O)(=O)c1ccc(-c2csc(N/N=C/c3ccco3)n2)cc1 | ? | . | . | . | /
C(=C\c1nc(-c2cccnc2)no1)/c1ccccc1 | ? | 4.47µM | . | . | ?
CN1C(=S)SC(C)(C)C1N(O)C(=O)Nc1ccc(Cl)cc1 (stereo not given) | . | . | . | . | .
O=C1NN(CCO)C(=S)Nc2ccccc21 | / | / | / | . | /
S=C(NCc1ccco1)NC1CCCc2ccccc21 (stereo not given) | 13µM | 4.5µM | . | . | .
O=C(COc1ccccc1F)c1ccc(O)cc1O | ? | 3.2µM | . | . | .
CC1(C)CC(=O)C2=C(C1)NC(=O)CC2 | / | / | / | . | /
FC(F)(F)c1cccc(-c2ccc(/C=N/Nc3nncc(-c4ccccc4)n3)o2)c1 | . | . | . | . | .
CC1(C)CC(=O)c2sc(NC(=O)CN3CCOCC3)nc2C1 | . | . | . | . | 20µM
CC(=O)C(=Cc1ccc(C(=O)O)cc1)C(C)=O | . | . | . | . | ?
Cc1ccc(S(=O)(=O)NNC(=O)c2ccncc2)cc1 | . | . | . | . | .
O=C1CCC[C@@H](C2=CCCCC2=O)C1 | .[10 µM] | .[10 µM] | . | / | .[13.5 µM]
CCOC(=O)c1nc(S(C)(=O)=O)ncc1Cl | 5.01µM | 3.98µM | . | 21.2µM | ?
CN1CCN(c2ccnc(-c3ccoc3)n2)CC1 | . | . | 79.4µM | / | ?
C[C@@H]1CN([C@H](C)CO)C(=O)c2c(c3ccccc3n2C)-c2ccccc2CO[C@H]1CN(C)C(=O)Nc1ccccc1 | / | / | / | . | /
C(=N\N(c1ccccc1)c1ccccc1)/c1ccc2c(c1)OCO2 | . | . | . | . | .
Cc1ccc(S(=O)(=O)N2CCCC2C(=O)OCc2ccccc2)cc1 (stereo not given) | . | . | . | . | .

Screens deposited in PubChem BioAssay by National Center for Advancing Translational Sciences (NCATS).
